Rows were chosen to be rich in hits. Some 11% of all compounds tested hit in one or more screens of this group.
PNC inhibitor = blocks assembly of the perinucleolar compartment; hit rate 3.1% among 140,000; activity change (PNC), negative = inhibition, % at 10 µM; PC3M PTB-GFP, PNC prevalence imaging, 16 h; active compounds read low; AID 2417;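 active means readout at or below -70, meaning at least 70% loss of cells showing the perinucleolar compartment, a nuclear body marking cancer cells; inconclusive means readout between -30 and a set limit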;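 further: plate controls were DMSO wells for no effect and camptothecin positive control wells for full effect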
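PC3M cells stably expressing PTB-GFP, 750–1000 cells/well, treated 16 h at 37 °C with compound (23 nl of library stock), in duplicate. After paraformaldehyde fixation and Hoechst stain, imaged at 20x; PNC prevalence scored by image analysis.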
ALDH1A1 inh = blocks purified human ALDH1A1 activity; Potency, µM (doses to about 75.3 µM), without a hit: top-dose activity, negative = inhibition, hits mostly inhibitors; Purified ALDH1A1, NADH fluorescence, propionaldehyde substrate; hit rate 7.3% among 220,000; active means well fitted inhibition curve with a large enough effect, not every such curve was filed as active; inconclusive means small, poorly fitted or top-dose-only effect, or another doubt; inactive means no such curve, though single readings can be large or run the other way;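 further: potency means the concentration at half of the fitted maximal effect; plate controls were no enzyme wells and a reference inhibitor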
Target sequence (P00352 whole entry, looked up): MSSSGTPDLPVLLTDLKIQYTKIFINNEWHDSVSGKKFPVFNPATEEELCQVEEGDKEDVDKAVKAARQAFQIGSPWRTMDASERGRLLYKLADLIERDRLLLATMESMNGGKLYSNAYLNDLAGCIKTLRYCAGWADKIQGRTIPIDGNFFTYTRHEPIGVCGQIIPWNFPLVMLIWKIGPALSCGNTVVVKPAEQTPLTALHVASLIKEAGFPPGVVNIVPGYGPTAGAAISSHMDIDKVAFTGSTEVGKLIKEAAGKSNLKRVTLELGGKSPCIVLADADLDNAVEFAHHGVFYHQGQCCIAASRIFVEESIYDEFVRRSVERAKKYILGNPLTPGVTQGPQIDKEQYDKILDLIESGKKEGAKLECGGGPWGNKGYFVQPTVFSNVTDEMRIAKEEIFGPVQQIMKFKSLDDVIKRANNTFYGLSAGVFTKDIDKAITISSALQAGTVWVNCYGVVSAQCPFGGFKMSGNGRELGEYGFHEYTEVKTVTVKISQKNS
HPGD block = inhibitors of human 15-hydroxyprostaglandin dehydrogenase (HPGD). purified HPGD, NADH fluorescence kinetic, PGE2 substrate. Potency, µM, for the others: top-dose activity change, negative = inhibition, usual class: inhibitors. hit rate 4.3% among 150,000. AID 894; active means well fitted inhibition curve with a large enough effect, not every such curve was filed as active; inconclusive means small, poorly fitted or top-dose-only effect, or another doubt; inactive means no such curve, though single readings can be large or run the other way; further: potency means the concentration at half of the fitted maximal effect
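20 nM HPGD preincubated 15 min at room temperature with compound in 50 mM Tris-HCl pH 8, 0.01% Tween 20. Started with 1 mM NAD+ and 30 uM prostaglandin E2; NADH fluorescence (360/450 nm) read 5 times over 30-s intervals, last minus first.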
IMPase Li cell = cell-permeable IMPase inhibitors with lithium potentiation | AID 1457 | CHO-M1 cells, IP1 TR-FRET (IP-One), carbachol + lithium | hit rate 0.35% among 210,000 | Potency, µM (highest dose often 59.4 µM), inactives show at the highest dose activity, negative = IMPase inhibition, hits mostly inhibitors;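 further: IP1 builds up when IMPase is blocked and the TR-FRET signal falls; potency means the concentration at half of the fitted maximal effect; plate controls were basal vehicle for no effect and high inhibitor control for full effect; nearly all actives have a fitted effect of over 50% in size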
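Concentration–response in CHO-M1 cells, lithium-potentiated; 30 min at 37C. IP1 detected by competitive TR-FRET after 10 min lysis at RT. Hill-fitted AC50.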
IMPase cell inh = cell-permeable inhibitors of inositol monophosphatase (IMPase); CHO-M1 cells, IP1 accumulation, HTRF TR-FRET ratio; P97697; inhibition (IP1 accumulation), % at 46.1 µM; 120,000 tested, under 10 active; AID 901; active means well fitted curve in the direction sought with a large enough effect in the signal ratio, not every such curve was filed as active; inconclusive means small, poorly fitted or top-dose-only effect, or a change in a side signal; inactive means no such curve, though single readings can be large or run the other way; the % refers to the signal ratio;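 further: cells stimulated with carbachol in lithium chloride buffer; plate controls were DMSO basal wells for no effect and reference inhibitor wells for full effect; higher means more IMPase inhibition seen as more IP1 and lower FRET ratio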
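In this qHTS, compounds (final up to 46 uM) act on CHO-M1 cells that are then activated through the M1 receptor with carbachol, in pH 7.4 buffer containing 50 mM LiCl, for 30 min. IP1 accumulation is quantified by the IP-One immunoassay.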
12-hLO inh = inhibitors of human 12-lipoxygenase (ALOX12); purified 12-hLO, xylenol orange hydroperoxide absorbance; Potency, µM (doses to about 57.1 µM), without a hit: at the highest dose activity change, negative = inhibition, usual class: inhibitors; hit rate 0.12% among 150,000; AID 1452; further: potency means the concentration at half of the fitted maximal effect; nearly all actives have a fitted effect of over 55% in size
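150 nM 12hLO, 25 mM Hepes pH 7.0 + 0.01% Triton X-100; cpd preinc 15 min RT; 40 uM arachidonic acid, 30 min RT; Fe-XO 30 min; A573/A405 ratio as read-out.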
An asterisk follows results filed as active; ? = inconclusive; nt = no result given; [ ] = remark or other dose. Unless noted, the call rests on the fitted dose curve; in most records, active means well fitted curve in the direction sought with a large enough effect; inconclusive means small, poorly fitted or top-dose-only effect, or another doubt; inactive means no such curve, though single readings can be large; an effect the other way counts as inactive or inconclusive. Unless noted, on the % scale 0 is the no-effect control and ±100 the full control effect.

SMILES | PNC inhibitor | ALDH1A1 inh | HPGD block | IMPase Li cell | IMPase cell inh | 12-hLO inh
COC(=O)c1c(-c2ccc(F)cc2)csc1NC(=O)C1CCCO1 (centres undefined) | nt | 20µM* | nt | 17.4% | nt | nt
COc1ncc2nc(-c3ccc(Cl)cc3)c(=O)n(CCC#N)c2n1 | nt | -2.7% | nt | -8.4% | nt | nt
CCOc1cc(NC(=O)C2CCCO2)c(OCC)cc1NC(C)=O (centres undefined) | -94.5* | ? | -5.5% | 6.2%[38.3 µM] | -3.4 | -5.6%
C=CC1=C2C=C(C3CC3)N(Cc3ccccc3)C=C2C(=O)C(C)(OC(=O)c2ccco2)C1=O (centres undefined) | nt | 5.2%[13.5 µM] | -0.7% | 1.8% | nt | 1.8%[11.4 µM]
COc1ccc(C)cc1NC(c1nnc(-c2ccccc2)o1)c1ccc(F)cc1Cl (centres undefined) | nt | nt | nt | nt | 6.4 | nt
c1cncc(-c2nc(NCCCn3ccnc3)c3ccccc3n2)c1 | nt | 5.9% | nt | 14.6% | nt | nt
CCC/C=C/C(C)O (centres undefined) | nt | 6.9% | -4.3% | 4.4% | nt | nt
CCCCSCc1nc2ccccn2c1Br | nt | -13.6% | nt | 19.3% | nt | nt
Nc1ncnc2c1ncn2[C@@H]1O[C@@H](CO)[C@H](O)[C@H]1O | nt | 14.7%[20.9 µM] | -3.9% | -7.5% | -5.0[20.6 µM] | 2.9%[25.6 µM]
CC(C)CN1CC[C@@]2(CCCN(C(=O)c3csnn3)C2)C1 | nt | -3.5% | -6.9% | -9.0% | nt | -9.5%
CCOC(=O)c1sc(NC(=O)CSc2nc(C)cc(C)n2)c(C#N)c1C | 51.3 | -4.7% | -11.5% | -10.1%[38.3 µM] | -12.8 | -1.9%
COC(=O)c1nnn(-c2nonc2N)c1CSc1ccccn1 | ? | ? | -0.8% | 0.2%[38.3 µM] | 3.1 | -1.3%
O=C(Nc1ccc2c(c1)Cc1ccccc1-2)c1ccncc1 | 4.1 | 5.1% | -19.5% | -1.4% | nt | -0.5%
CCCCC(=O)Nc1sc2c(c1C(=O)OCC)CCC(C=O)=C2Cl | -5.4 | 10µM* | -11.5% | 37.4%[38.3 µM] | -2.2 | -1.3%
CC(NC(=O)C1CC=CCC1C(=O)O)C1CC2CCC1C2 (centres undefined) | ? | 6.6% | 3.0% | 6.2%[38.3 µM] | 2.8 | -11.8%
Cc1ncc(CN2CCCC(CCC(=O)NCc3ccc(F)c(F)c3)C2)s1 (centres undefined) | nt | 12.7% | nt | 16.3% | nt | nt
CC(C)OC(=O)c1nnn(-c2nonc2N)c1CSc1ccccn1 | -3.4 | 2.24µM* | ? | ? | -3.6 | -15.2%
CC(=O)Nc1ccc2c(c1)C(=Nc1ccc(C(=O)O)cc1)c1ccccc1-2 | nt | -4.2%[13.5 µM] | -15.9% | 0.7% | nt | 4.1%[11.4 µM]
O=C(/C(=C/O)N=Nc1ccc(Cl)cc1)c1ccncc1 | -11.3 | 10µM* | -15.3% | -4.0%[38.3 µM] | -12.7 | -8.5%
CC(C)CCN(C(=S)NC(=O)C1CCCCC1)c1c(N)n(Cc2ccccc2)c(=O)[nH]c1=O | nt | 25.1µM* | nt | 2.8% | nt | nt
N[C@@H](Cc1ccnnc1)C(=O)O | nt | -1.2%[13.5 µM] | -10.2% | -7.6% | nt | -4.5%[11.4 µM]
CCC(C)OC(=O)C1=C(C)O[C@]23OC(N)=C(C#N)[C@]12C(=O)c1ccccc13 (some centres undefined) | -100.0* | ? | -22.4% | 25.7% | -19.5 | 7.0%
CCOc1ccc(NC(=O)c2ccc(-c3cccc(Cl)c3C)o2)cc1 | nt | nt | nt | nt | -9.2 | nt
C/C(=N/NC(=O)Cc1cccn1C)c1ccccc1 | 39.0 | 17.8µM* | -7.5% | -4.7%[38.3 µM] | 5.4 | 2.8%
O=C(/C=C/c1ccco1)N1CCN(c2ncccn2)CC1 | -21.6 | 14.1µM* | -17.4% | 2.6% | nt | -1.3%
c1ccc(-n2c(SCc3ccncc3)nnc2-c2ccco2)cc1 | -6.4 | 10µM* | -11.2% | 5.9%[38.3 µM] | 0.6 | -5.5%
c1ccc(C2Oc3ccccc3C3CC(c4cccs4)=NN32)cc1 (centres undefined) | -20.4 | 12.6µM* | ? | -1.6% | nt | -13.3%
Nc1c(C(=O)O)sc2nc(-c3ccccc3)cc(-c3ccccc3)c12 | nt | 20µM* | nt | nt | nt | nt
COc1cccc(C(=O)NCc2cccnc2)c1 | ? | 2.0% | -11.3% | 6.0%[38.3 µM] | 4.4 | 5.1%

Source: PubChem BioAssay
